# Records with an inconclusive call do not appear. A call without a number means that no potency is given here. Activity calls are given as the source filed them. The call rests on the fitted dose curve; in most records, active means well fitted inhibition curve with a large enough effect; inconclusive means small, poorly fitted or top-dose-only effect; inactive means no such curve, though single readings can be large or run the other way. Peptide text beside a SMILES is read from it.
# Molecular target: Retinaldehyde dehydrogenase 3 (Homo sapiens) (UniProt P47895)
# Experiment: qHTS for Inhibitors of the Aldehyde Dehydrogenase Family (ALDH1A3) Primary screen (AID 2061315)
# Details: ALDH inhibition qHTS; series mostly up to 56 µM
SMILES,Potency,"activity change, negative = inhibition"
C=C[C@]1(C)C=C2CCC3C(C)(CCC[C@@]3(C)C(=O)O)C2CC1 (stereo not given in full),inactive,–
C=C1C(=O)O[C@@H]2C[C@@]3(C)CCC[C@H](C)C3=C[C@H]12,inactive,–
CC1=C(c2ccc(NC(=O)c3c(F)cccc3F)cc2)CN(c2nccs2)CC1,inactive,–
CC(C)C1NC(=O)CNC(=O)C2CCCN2C(=O)C(Cc2c[nH]c3ccccc23)NC(=O)CNC(=O)C(Cc2ccc(O)cc2)NC(=O)CNC1=O (stereo not given) (cyclo(GVGYGWP); configuration not given here),inactive,–
C/C(=N\O)c1ccc(OCC(=O)N2CCCCC2)cc1,inactive,–
O=C(O)C[C@H]1CCC(=O)[C@@H]1C/C=C\CCOC1OC(CO)C(O)C(O)C1O (stereo not given in full),inactive,–
C=C1C(=O)O[C@@H]2/C=C(\CO)CC/C=C(/C=O)C[C@H](O)[C@@H]12,inactive,–
COc1cccc(OC)c1-c1ccc(C[C@H](NC(=O)c2c(Cl)cccc2Cl)C(=O)O)cc1,inactive,–
COC(=O)[C@@H](O)[C@H]1[C@@]2(C)CC3(O)[C@@H](C(=O)[C@H]2O)[C@]24O[C@]25CC(=O)O[C@@H](c2ccoc2)[C@]5(C)CCC4[C@]13C (stereo not given in full),inactive,–
CC1(C)CC[C@]2(C(=O)O[C@@H]3O[C@H](CO[C@@H]4O[C@H](CO)[C@@H](O)[C@H](O)[C@H]4O[C@@H]4O[C@H](CO)[C@@H](O)[C@H](O)[C@H]4O)[C@@H](O)[C@H](O[C@@H]4O[C@H](CO)[C@@H](O)[C@H](O)[C@H]4O)[C@H]3O)CC[C@]3(C)C(=CCC4[C@@]5(C)CC[C@@H](O)[C@@](C)(C(=O)O[C@@H]6O[C@H](CO)[C@@H](O)[C@H](O)[C@H]6O)C5CC[C@]43C)[C@@H]2C1 (stereo not given in full),–,9.33% [at 11.2 µM] (inactive)

# — PubChem BioAssay (NCATS)
